An excerpt weighted towards active compounds, which were near 4.6% of everything screened.
HSF1 inhib = HSF1 inhibitors in luciferase reporter cells, primary screen, cell-based, NIH3T3, luminescence. activity change, negative = inhibition, % at 7.5 µM (by protocol). AID 2098, 2009. NIH3T3-HGL HSE-luciferase, MG132-induced, luminescence 8 h; stronger effect = lower value. 0.77% of 300,000 active;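 active means more than half of replicate wells show activity change below -50%, luminescence cut by over half; inconclusive means some wells, but at most half, below -50%; inactive means no replicate well below -50%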;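 further: luciferase reports HSF-1 transcriptional activity via heat shock element; 0% = median of DMSO wells and -100% = zero luminescence signal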
AHR act = AHR activators, primary screen, cell-based, luminescence, luciferase reporter, human; Aryl hydrocarbon receptor (Homo sapiens), P35869; AHR-responsive luciferase reporter cells; activation, % at 5 µM; 2.5% of 320,000 active; in the data active means activation above about 47%;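 further: 0% = vehicle wells and 100% = reference agonist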
Target sequence (P35869 whole entry, looked up): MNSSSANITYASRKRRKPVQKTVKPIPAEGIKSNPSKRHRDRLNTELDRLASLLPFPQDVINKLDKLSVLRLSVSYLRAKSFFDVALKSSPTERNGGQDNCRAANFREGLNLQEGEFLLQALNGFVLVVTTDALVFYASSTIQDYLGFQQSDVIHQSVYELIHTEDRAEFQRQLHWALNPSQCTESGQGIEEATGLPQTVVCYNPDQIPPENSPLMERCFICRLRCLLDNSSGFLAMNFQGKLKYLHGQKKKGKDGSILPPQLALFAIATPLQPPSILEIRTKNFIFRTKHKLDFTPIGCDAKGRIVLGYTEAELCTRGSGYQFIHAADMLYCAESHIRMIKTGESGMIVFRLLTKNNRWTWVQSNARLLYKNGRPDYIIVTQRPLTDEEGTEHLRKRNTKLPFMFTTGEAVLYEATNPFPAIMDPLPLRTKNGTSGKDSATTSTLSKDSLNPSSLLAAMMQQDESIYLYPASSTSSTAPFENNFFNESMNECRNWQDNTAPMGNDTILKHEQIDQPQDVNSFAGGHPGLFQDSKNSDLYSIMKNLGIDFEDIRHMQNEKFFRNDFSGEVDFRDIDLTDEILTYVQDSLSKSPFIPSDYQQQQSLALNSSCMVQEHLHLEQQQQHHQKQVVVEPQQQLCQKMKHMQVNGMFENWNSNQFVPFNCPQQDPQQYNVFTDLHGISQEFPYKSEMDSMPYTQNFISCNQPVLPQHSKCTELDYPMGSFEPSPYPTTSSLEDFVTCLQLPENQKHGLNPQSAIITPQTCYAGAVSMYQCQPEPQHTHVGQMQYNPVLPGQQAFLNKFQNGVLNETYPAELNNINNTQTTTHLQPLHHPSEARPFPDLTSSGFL
HSF-1 act = HSF-1 activators, primary screen, NIH3T3-HGL cells, MG132 stress, luminescence, single point | AID 504408, 2011 | activation, % at 9 µM | NIH3T3-HGL HSF-1 luciferase reporter, 8 h; 100% = twice DMSO control signal | 1.7% of 300,000 active;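 active means mean replicate activation of at least 50% with a set share of replicates each reaching 50%; inconclusive means only one of those two conditions met; inactive means mean below 50% and too few replicates reaching it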;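 further: 0% = median of the neutral control wells and 100% = twice that signal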
GAA850 FXN act = FXN promoter activators, primary screen, cell-based, luciferase luminescence, HEK293 lucGAA850; HEK293 lucGAA850 FXN promoter luciferase reporter, 24 h; percent of 10 µM SAHA response; activation, % at 6 µM; 0.56% of 360,000 active;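 active means activation above the average of all compounds screened plus 3 SD, cutoff fixed separately per campaign, cut at about 7.5% in these data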;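 further: 0% = DMSO wells and 100% = 10 µM SAHA wells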
* = called active by the depositor; ? = inconclusive; / = no result given.

SMILES | HSF1 inhib | AHR act | HSF-1 act | GAA850 FXN act
O=S(=O)(c1ccc(NCCCO)nc1)N1CCOCC1 | / | / | / | 0
O=C(c1cc(-c2ccc(Cl)cc2)on1)N1CCCCCC1 | 25 | -1 | 45 | 6
CC(C)CCNC(=O)CN(C(=O)CCC(=O)Nc1nccs1)c1ccc2c(c1)OCCO2 | -62* | -2 | -63 | -7
CCN(C[C@H]1N[C@@](Cc2ccccc2)(C(=O)OC)[C@H]2C(=O)N(C)C(=O)[C@@H]12)C(=O)COc1ccccc1 | / | -1 | / | 0
CCOc1ccccc1NC(=O)NNC(=O)c1ccc2ccccc2c1 | -3 | 49* | -6 | 0
CCOc1cc(-c2sc(Nc3ccc(CC)cc3)n[n+]2-c2ccccc2)ccc1OC | / | 0 | / | -1
COC(=O)c1ccccc1NC(=O)c1nc(S(=O)(=O)Cc2ccccc2)ncc1Cl | 27 | -1 | 28 | 2
C/C=C/C(=O)N1CC2(CC(c3cccc(NC(=O)CCCCC)c3)=NO2)C[C@H]1C(N)=O (some centres not stated) | 10 | / | -8 | /
O=C(CCC1CCCN(Cc2ccc3c(c2)OCCO3)C1)NCc1ccccc1F (configuration not stated) | -8 | 0 | 16 | -1
CCOC(=O)C1C(=O)OC(C)(C)C1C(CC)C(=O)c1ccccc1 (configuration not stated) | / | 2 | / | 0
c1ccc(NCc2cccnc2)cc1 | / | 1 | / | -3
Cc1ccc(C(=O)CSc2nnnn2C(C)C)c(C)c1 | 28 | 5 | 54* | -6
O=C(CN(Cc1ccccc1)S(=O)(=O)c1ccccc1)N/N=C/c1ccccc1[N+](=O)[O-] | 4 | 5 | 1 | 1
Cc1cc(Cl)c(S(=O)(=O)N2CCN(c3cccc(C)c3C)CC2)cc1OCC(N)=O | -10 | 2 | 14 | -3
CCc1ccc(NC(=O)C/C(C)=N/NC(=O)COc2ccc(C)cc2Br)cc1 | 40 | 25 | 59* | 2
Cc1ccc(C(=O)Cn2nnc(-c3ccccc3-n3cnnn3)n2)cc1 | 53 | -1 | 73* | -3
COc1ccccc1CNC(=O)c1ccc(NS(=O)(=O)c2cccs2)cc1 | 15 | 10 | 64* | 0
O=C(CC1(O)C(=O)Nc2ccc(Br)cc21)c1ccc2c(c1)OCO2 (configuration not stated) | 8 | 6 | 57* | -3
CCOC(=O)Cn1cnc2c(nnn2-c2ccc(C)cc2)c1=O | 5 | 2 | 12 | -4
CCn1c2ccccc2c2c3ncc4cccn4c3ccc21 | 11 | 66* | 19 | 0
O=C(Nc1nccs1)c1cc([N+](=O)[O-])ccc1Cl | -5 | 0 | -5 | -6
CCCCNc1c(-c2ccc(-c3cccc(Cl)c3)cc2)nc2ccccn12 | 21 | 56* | 22 | 2
O=c1[nH]c(CSc2cccc[n+]2[O-])nc2ccccc12 | -8 | 48* | 1 | -3
N#Cc1nc(-c2cccs2)oc1NCCCN1CCOCC1 | 4 | 2 | 30 | 2
CC(C)[C@H](NC(N)=O)C(=O)NNC(=O)COc1cccc(C(F)(F)F)c1 | 88 | 1 | 142* | 0
SMILES | HSF1 inhib | AHR act | HSF-1 act | GAA850 FXN act
S=c1[nH]nc(C2CCCCC2)n1/N=C/c1cccc(Cl)c1Cl | 1 | / | 14 | 5
C/C=C1\COC(C(=O)NCc2ccccc2)(C(F)(F)F)C=C1C=C(C)C (configuration not stated) | 135 | 0 | 153* | -1
Cc1ccc(Cl)cc1-n1c(SCC(=O)NCCC2=CCCCC2)nc2n[nH]c(C)c2c1=N | 33 | 19 | 56* | -2
Cc1cc(C)c2cc(CN(CCN(C)C)C(=O)Nc3ccccc3Cl)c(=O)[nH]c2c1 | -50* | 6 | -60 | -2
O=[N+]([O-])c1ccc(Nc2nc(N/N=C/c3cccc(F)c3)nc(N3CCCC3)n2)cc1 | -2 | 145* | 5 | -1
CCOC(=O)C1=C(C)N(C[C@@H]2CC[C@@H](Cc3ccc4cc(OC)ccc4c3)O2)C(=O)NC1c1ccc(OC)cc1 (some centres not stated) | / | / | / | 1
Cc1cccc(NC(=O)CSc2nnc(-c3ccco3)c(-c3ccco3)n2)c1C | 57 | 5 | 89* | 2
O=C(Nc1ccc2c(c1)OCO2)c1cccc(S(=O)(=O)N2CCCC2)c1 | 9 | 107* | 8 | -2
CCc1noc(C)c1C(=O)OCC(=O)Nc1ccccc1SC | / | / | / | 1
CCOc1ccccc1NC(=O)CCS(=O)(=O)c1ccc(OC)cc1 | -5 | 4 | -21 | 3
Cc1cc(NC(=O)CSc2nnc(-c3ccc(O)cc3)o2)no1 | 6 | 8 | 4 | 1
O=C(COc1ccc(Cl)cc1)NCc1nnc(SCC(=O)NC2CCCCC2)o1 | 13 | -1 | 4 | 0
Cc1c(/C=N/Nc2ccc(C(=O)O)cc2)c2ccccc2n1C | -65* | 8 | -65 | 7
CC(C)Oc1ccc(NC(=O)CCC(=O)O)cc1 | -4 | 0 | -11 | 1
CCCCCn1c(N)c(-c2nc3ccccc3o2)c2c([N+](=O)[O-])nn(C)c(=O)c21 | 4 | 3 | -11 | -1
Cc1ccccc1-n1c(C)nnc1SCC(=O)NC1CCCc2ccccc21 (configuration not stated) | -4 | 4 | 9 | 4
O=C1C=CC(=Nc2cccc3c2C(=O)c2ccccc2-3)O1 | / | / | / | -1
Cc1ccc(-n2cc(-c3ccc([N+](=O)[O-])cc3)[nH]c2=S)c(C)c1 | 28 | 2 | ? | 3
Cc1ccc(NC(=O)N2CCCC2C(=O)NCC2CCCCC2)cc1 (configuration not stated) | -89* | 0 | -92 | 1
O=C(Nc1ccccc1)Nc1sccc1-c1nc2ccccc2s1 | 4 | 72* | 19 | -1
COc1ccc2c(c1)CC/C2=N\OC(=O)c1cccc(C)c1 | 27 | 2 | 65* | 1
O=c1oc(Nc2ccccc2Cl)nc2ccccc12 | 23 | / | 26 | 3
COc1ccc(OC)c(C(=O)c2ccc(C(=O)Nc3ccc(NC(C)=O)cc3)cc2)c1 | 2 | 2 | 5 | -1
CCCc1sc(C(=O)Nc2nnc(C3CC3)s2)cc1CC | / | / | / | 1
Cc1c(/C=N/NC(=O)c2cccnc2)c2ccccn2c1C(=O)c1ccc(F)cc1 | 0 | 73* | -18 | /
SMILES | HSF1 inhib | AHR act | HSF-1 act | GAA850 FXN act
O=C(c1ccc(NS(=O)(=O)c2cccc3cccnc23)cc1)N1CCCCC1 | -9 | 1 | -19 | 0
CCc1ccc(Nc2cnn(-c3nc4ccccc4s3)c(=O)c2Cl)cc1 | -7 | 49* | 21 | -3
COc1cccc(-c2cc(C(F)(F)F)c3c(N)c(C#N)sc3n2)c1 | 0 | 55* | -8 | /
O=C(NNc1nc2cc3c(cc2s1)OCCO3)c1ccccc1 | 15 | 74* | 34 | 3
O=C(NCc1ccco1)c1ccc(Cl)nc1 | -4 | -1 | -3 | 2
COc1ccc(S(=O)(=O)N2CCOCC2)cc1NC(=O)Cc1sc(C)nc1-c1ccc(F)cc1 | 5 | -1 | 3 | 1
C[C@H](CO)N1C[C@H](C)[C@H](CN(C)S(=O)(=O)c2ccc3c(c2)OCCCO3)OCc2cnnn2CCCC1=O | / | / | / | 1
N#C/C(=N/Nc1ccc([N+](=O)[O-])cc1)C(=N)N1CCCCC1 | 38 | / | 42 | 2

Source: PubChem BioAssay (several laboratories)
